Drawing on PubChem BioAssay, this text covers composite z-score and z-score for 17 compounds.

Assay [1] is described as follows: binders of probe aFSTL3 on microarray, primary screen, stem cell growth factor project, biochemical, small-molecule microarray, fluorescence 635/667 (AID 1064).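 Note: measures binding of the biotinylated anti-FSTL3 antibody to printed compounds.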 As to conditions: higher = more signal.
Assay [2] can be described thus: binders from COS7 lysate, DM2A8 probe, primary screen, torsin A project, cell lysate, small-molecule microarray, fluorescence 635/667 (AID 1065). As to conditions: higher = more signal, COS7 lysate expressing mutant human TOR1A.
Assay [3] in a line: binders of probe aFGF2 on microarray, primary screen, stem cell growth factor project, biochemical, small-molecule microarray, fluorescence 635/667 (AID 1067).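 Note: measures binding of biotinylated aFGF2 protein to printed compounds on slides; z-score merges feature fluorescence and signal-to-noise across triplicate slides.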 The conditions noted are these: higher = more signal.
Assay [4] in a line: binders of probe aFGF10 on microarray, primary screen, stem cell growth factor project, biochemical, small-molecule microarray, fluorescence 635/667 (AID 1071).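 Note: score merges 667 nm spot intensity and signal to noise from triplicate slides.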 The conditions noted are these: higher = more signal.
In assay [5] the target is Neurogenic locus notch homolog protein 2 (Homo sapiens) (UniProt Q04721). The assay can be described thus: Notch2 binders on small-molecule microarrays, primary screen, biochemical, small-molecule microarray, 635 nm fluorescence, stem cell growth factors (AID 1073). The conditions noted are these: Notch2 binding, higher = more signal.
Neurogenic locus notch homolog protein 2 (Homo sapiens), sequence (Q04721 whole entry, looked up, canonical isoform): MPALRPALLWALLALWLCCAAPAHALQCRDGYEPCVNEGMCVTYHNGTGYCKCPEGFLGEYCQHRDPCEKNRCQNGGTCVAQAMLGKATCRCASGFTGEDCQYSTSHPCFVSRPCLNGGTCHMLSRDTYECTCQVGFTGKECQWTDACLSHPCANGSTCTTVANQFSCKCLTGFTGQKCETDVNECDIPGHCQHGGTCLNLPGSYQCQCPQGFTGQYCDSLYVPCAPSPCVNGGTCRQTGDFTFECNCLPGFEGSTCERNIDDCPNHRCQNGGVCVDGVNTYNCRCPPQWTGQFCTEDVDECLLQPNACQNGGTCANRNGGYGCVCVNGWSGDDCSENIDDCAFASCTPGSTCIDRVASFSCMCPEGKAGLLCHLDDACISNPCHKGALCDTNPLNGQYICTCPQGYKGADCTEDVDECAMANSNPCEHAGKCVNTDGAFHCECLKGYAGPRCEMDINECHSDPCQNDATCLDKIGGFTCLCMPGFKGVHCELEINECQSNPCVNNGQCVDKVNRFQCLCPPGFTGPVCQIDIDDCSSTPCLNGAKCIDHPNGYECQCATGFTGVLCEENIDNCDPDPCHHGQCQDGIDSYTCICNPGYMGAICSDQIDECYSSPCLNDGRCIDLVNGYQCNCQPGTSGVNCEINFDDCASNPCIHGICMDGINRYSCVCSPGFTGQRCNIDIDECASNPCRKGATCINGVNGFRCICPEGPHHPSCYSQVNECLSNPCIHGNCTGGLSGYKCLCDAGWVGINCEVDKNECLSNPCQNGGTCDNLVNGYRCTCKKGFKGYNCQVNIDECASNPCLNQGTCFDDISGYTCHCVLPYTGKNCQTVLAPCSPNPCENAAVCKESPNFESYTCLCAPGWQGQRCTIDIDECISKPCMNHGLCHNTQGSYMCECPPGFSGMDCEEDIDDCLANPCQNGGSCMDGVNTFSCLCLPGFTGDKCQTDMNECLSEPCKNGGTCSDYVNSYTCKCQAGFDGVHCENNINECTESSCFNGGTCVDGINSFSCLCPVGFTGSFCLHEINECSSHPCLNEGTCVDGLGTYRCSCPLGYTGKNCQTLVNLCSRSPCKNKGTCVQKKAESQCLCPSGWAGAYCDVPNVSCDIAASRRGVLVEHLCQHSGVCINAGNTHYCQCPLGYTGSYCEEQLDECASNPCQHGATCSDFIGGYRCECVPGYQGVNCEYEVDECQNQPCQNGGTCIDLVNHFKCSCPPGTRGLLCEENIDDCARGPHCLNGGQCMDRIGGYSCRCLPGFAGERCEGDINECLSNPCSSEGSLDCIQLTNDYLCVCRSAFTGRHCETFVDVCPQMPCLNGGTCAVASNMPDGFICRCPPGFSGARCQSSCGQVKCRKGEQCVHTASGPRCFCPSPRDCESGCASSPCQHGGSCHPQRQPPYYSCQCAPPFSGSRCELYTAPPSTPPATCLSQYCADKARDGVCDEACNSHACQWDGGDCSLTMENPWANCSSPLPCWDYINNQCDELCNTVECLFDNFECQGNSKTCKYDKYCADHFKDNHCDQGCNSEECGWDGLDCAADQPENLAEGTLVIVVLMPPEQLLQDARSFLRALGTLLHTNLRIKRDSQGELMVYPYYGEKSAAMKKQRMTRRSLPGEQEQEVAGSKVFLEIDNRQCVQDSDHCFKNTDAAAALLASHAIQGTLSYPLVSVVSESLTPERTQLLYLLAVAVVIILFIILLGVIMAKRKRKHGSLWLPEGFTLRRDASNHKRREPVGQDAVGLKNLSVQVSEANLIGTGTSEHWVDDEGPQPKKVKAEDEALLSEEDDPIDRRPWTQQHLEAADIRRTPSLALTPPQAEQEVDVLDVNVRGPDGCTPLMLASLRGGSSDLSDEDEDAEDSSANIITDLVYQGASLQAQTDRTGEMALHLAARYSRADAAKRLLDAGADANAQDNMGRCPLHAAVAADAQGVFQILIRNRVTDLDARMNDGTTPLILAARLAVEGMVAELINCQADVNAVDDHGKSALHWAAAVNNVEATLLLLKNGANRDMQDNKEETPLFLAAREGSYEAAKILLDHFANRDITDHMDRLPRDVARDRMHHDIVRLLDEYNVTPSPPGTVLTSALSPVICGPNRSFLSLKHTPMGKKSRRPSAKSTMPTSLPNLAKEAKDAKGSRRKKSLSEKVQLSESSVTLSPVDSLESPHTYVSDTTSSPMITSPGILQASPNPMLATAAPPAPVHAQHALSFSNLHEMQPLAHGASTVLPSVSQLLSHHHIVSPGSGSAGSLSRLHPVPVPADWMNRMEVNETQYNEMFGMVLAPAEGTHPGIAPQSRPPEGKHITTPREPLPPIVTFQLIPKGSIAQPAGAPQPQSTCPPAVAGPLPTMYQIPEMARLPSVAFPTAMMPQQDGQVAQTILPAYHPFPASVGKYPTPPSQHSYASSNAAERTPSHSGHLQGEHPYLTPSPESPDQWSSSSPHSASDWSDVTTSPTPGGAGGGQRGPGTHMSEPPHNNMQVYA
For assay [6], the target named is Pro-neuregulin-1, membrane-bound isoform (Homo sapiens) (UniProt Q02297). The assay can be described thus: NRG1 binders on small-molecule microarrays, primary screen, psychiatric disease protein project, biochemical, small-molecule microarray, fluorescence 635/667 (AID 1075).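 Note: score combines 667 nm spot fluorescence with signal to noise.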 As to conditions: NRG1 binding, 635 nm fluorescence, higher = more signal.
Pro-neuregulin-1, membrane-bound isoform (Homo sapiens), sequence (Q02297 whole entry, looked up, the tested form may be a part, canonical isoform): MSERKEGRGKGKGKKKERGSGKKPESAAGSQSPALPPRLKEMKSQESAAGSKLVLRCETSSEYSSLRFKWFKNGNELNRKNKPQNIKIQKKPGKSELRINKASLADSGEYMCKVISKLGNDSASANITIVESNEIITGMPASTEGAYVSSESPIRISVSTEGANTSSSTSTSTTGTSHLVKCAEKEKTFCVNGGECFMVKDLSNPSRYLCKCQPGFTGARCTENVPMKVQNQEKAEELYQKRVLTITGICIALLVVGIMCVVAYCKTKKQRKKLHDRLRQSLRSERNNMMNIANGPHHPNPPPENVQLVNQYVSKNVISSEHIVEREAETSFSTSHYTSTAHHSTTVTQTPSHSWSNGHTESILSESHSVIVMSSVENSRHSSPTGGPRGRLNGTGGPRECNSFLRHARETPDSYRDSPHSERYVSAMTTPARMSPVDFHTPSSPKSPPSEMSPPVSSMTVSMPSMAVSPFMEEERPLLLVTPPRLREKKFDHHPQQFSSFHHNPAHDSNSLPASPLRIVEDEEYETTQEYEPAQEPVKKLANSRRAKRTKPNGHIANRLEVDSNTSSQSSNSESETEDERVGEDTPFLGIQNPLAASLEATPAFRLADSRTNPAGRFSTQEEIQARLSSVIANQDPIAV
Assay [7] has as its system Neuregulin-1 EGF-like domain. The experiment in a line: binders of neuregulin-1 EGF-like domain, primary screen, biochemical, small-molecule microarray, 635 nm fluorescence (AID 1081).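 Note: binding of the protein to compounds printed on small-molecule microarray slides.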 As to conditions: small-molecule microarray binding, higher = more signal.
Assay [8] in a line: FRG1 promoter luciferase signal modulators, primary screen, FRG1 inhibition for FSHD, cell-based, C2C12 myotubes, firefly/Renilla luciferase, luminescence (AID 1084). The conditions noted are these: higher = more signal, called active from +8 up or from −8 down.
Assay [9] is described as follows: binders of probe aFST on microarray, primary screen, stem cell growth factor project, biochemical, small-molecule microarray, fluorescence 635/667 (AID 1086).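 Note: score merges 667 nm fluorescence with signal-to-noise of each printed compound spot.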 The conditions noted are these: higher = more signal.
The nature of assay [10]: binders of probe aHhip on microarray, primary screen, stem cell growth factor project, biochemical, small-molecule microarray, fluorescence 635/667 (AID 1087).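 Note: score merges spot fluorescence at 667nm with spot signal to noise ratio.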 As to conditions: higher = more signal.

The source made the active and inactive calls.

For the compound `C=CCC(OC(C)=O)[C@@H]1[C@@H](N(Cc2ccc(-c3cccc(C(F)(F)F)c3)o2)C(=O)c2cccc3ccccc23)c2cc(OCCCO)ccc2N1C(=O)Cc1ccc2ccccc2c1` (stereo not given in full), the composite z-score in [1] is -0.0817; in assay [2], -0.261; in assay [3], -0.152; in [4] it was 0.2; in assay [5], -0.35; in [6], 0.376. The figures for the composite z-score in [7], in assay [9] and in assay [10] were 0.109, 0.214 and -0.199, respectively. Further, the z-score in [8] was 0.3 (inactive).

For `COCCCNC(=O)[C@]1(Cc2ccccc2)N=C(c2ccc(OCCCO)cc2)O[C@@H]1c1ccccc1CN=[N+]=[N-]`, the composite z-score in assay [1] was determined as 0.134; in assay [2] it was 0.719; in [3], 0.0584; in assay [4], 1.03; in [5] it was 1.49; in assay [6], 1.87. The composite z-score in assay [7] was 0.837; in [9] it was 0.88; in [10] it was -0.156. Moreover, in assay [8], the z-score was -2.22 (inactive).

As to `CCCNC(=O)[C@@H]1c2ccccc2C(=O)N(Cc2ccccc2OC)[C@H]1c1ccc(CO)cc1`, the composite z-score was -0.148 in assay [1]; 1.34 in assay [2]; -0.0058 in assay [3]; 0.479 in assay [4]; 0.901 in [5]; 1.66 in [6]. For the same compound, the composite z-score was 0.977 in [7], 0.274 in assay [9] and -0.201 in assay [10]. Moreover, the z-score in assay [8] is -2.3 (inactive).

For `C=CC[C@@]1(C(=O)N2CCCCC2)N=C(c2ccc(OCCCO)cc2)O[C@@H]1c1ccccc1CN=[N+]=[N-]`, the composite z-score in assay [1] was 0.134; in assay [2], 0.432; in assay [3] it was 0.084; in [4], 0.378; in assay [5], 1.6; in assay [6] it was 1.8. Besides, the values for the composite z-score in assay [7], in assay [9] and in [10] were 1.32, 0.938 and -0.219, respectively. Further, the z-score in assay [8] was -1.43 (inactive).

For `CCCCC(=C=CC[C@@H](O)c1ccc(CO)o1)CCO`, the composite z-score in [1] was -0.369; in assay [2], 0.152; in [3], -0.0602; in [4], 0.143; in assay [5], -0.168; in [6], 0.457. For the same compound, the composite z-score in assay [7] is 1.19; in assay [9] it was -0.118; in assay [10], 0.238. Besides, in assay [8], the z-score was 0.161 (inactive).

Regarding `[N-]=[N+]=Nc1ccccc1C[C@@]1(C(=O)N2CCCCC2)N=C(c2ccc(OCCCO)cc2)O[C@@H]1c1ccccc1`, the composite z-score came out at 0.155 in assay [1]; 1.1 in [2]; 0.0137 in assay [3]; 0.763 in assay [4]; 1.47 in [5]; 1.74 in assay [6]. Besides, the composite z-score in assay [7] is 1.11; in assay [9], 0.884; in [10], 0.0873. In addition, the z-score in assay [8] is -4.6 (inactive).

Turning to `O=C(NCCN1CCOCC1)[C@@H]1c2ccccc2C(=O)N(Cc2cc(C(F)(F)F)cc(C(F)(F)F)c2)[C@H]1c1ccc(CO)cc1`, the composite z-score in [1] was 0.284; in assay [2] it was 0.183; in assay [3] it was -0.116; in assay [4] it was -0.214; in assay [5], -1.28; in assay [6], 1.27. Besides, the composite z-score in assay [7] was 1.25; in [9], 0.0794; in assay [10], -0.0994. In addition, in [8], the z-score was 0.0006 (inactive).

In the case of `COc1ccc(CCNC(=O)[C@@]2(C)c3ccccc3C(=O)N(c3ccc(C)cn3)[C@H]2c2ccc(CO)cc2)cc1`, the composite z-score in assay [1] is -0.561; in assay [2] it was -0.997; in [3] it was -0.171; in [4] it was -0.516; in [5], -0.859; in assay [6], 0.884. Further, the composite z-score in assay [7] was 1.34; in assay [9], -0.389; in assay [10] it was -0.13. Besides, the z-score in [8] was 1.07 (inactive).

Turning to `COC(=O)[C@@]1(Cc2ccccc2)[C@H]2c3cc(C(=O)N(C)C)n(CCc4c[nH]c5ccc(O)cc45)c3C[C@H]2CN1C(=O)c1ccccc1`, the composite z-score in [1] was 0.808; in [2], -0.0685; in [3] it was 0.0518; in [4], 0.188; in [5], 0.832; in [6], -0.198. Also, the composite z-score in [7] was 1.29; in assay [9] it was 1.21; in assay [10], -0.191. Also, the z-score in [8] was 0.688 (inactive).

Regarding `O=C1[C@@]23C=C(Br)[C@H](C[C@@H]2COC3)[C@]12CO2`, the composite z-score in [1] was -0.199; in assay [2], -0.582; in assay [3] it was -0.12; in [4], -0.536; in assay [5] it was -1.71; in assay [6], -0.279. The figures for the composite z-score in [7], in assay [9] and in [10] were -1.15, -0.541 and -0.0065, respectively. The z-score in [8] was 0.126 (inactive).

With `O=C1C2C=CC(C(O)C=Cc3ccc([N+](=O)[O-])cc3)N(Nc3ccccc3F)C2C(=O)N1c1ccccc1` (stereo not given), the composite z-score in assay [1] came out at 0.133; in [2] it was 0.537; in assay [3] it was 0.0135; in assay [4], 1.03; in [5], 1.51; in assay [6], 1.39. The composite z-score amounted to 1.16 in assay [7], 1.11 in assay [9] and 0.0274 in assay [10]. For the same compound, in [8], the z-score was 0.477 (inactive).

Regarding `C[N+](C)(C)CCCC[C@@H]1NC(=O)[C@H]2C[C@@H](C(=O)NCCCCCCNC(=O)CS)[C@@H](c3ccc(O)cc3)N2C1=O`, the composite z-score in assay [1] was 0.312; in [2], 2; in assay [3], -0.131; in assay [4], -0.457; in [5], -1.36; in assay [6], 1.7. In addition, the composite z-score in assay [7] was 1.41; in assay [9] it was -0.39; in assay [10], -0.0994. Also, the z-score in assay [8] is -0.395 (inactive).

With `C=C(/C(=C/C[C@H](OC(=O)c1ccncc1)c1ccc(OCCO)cc1)c1cc(C(=O)OC)ccc1OC)C(C)C`, the composite z-score was -0.0836 in [1]; 0.362 in [2]; -0.134 in assay [3]; 0.607 in [4]; -0.478 in [5]; 0.892 in assay [6]. The results for the composite z-score in assay [7], in assay [9] and in [10] were 0.781, 0.87 and -0.0994, respectively. For the same compound, the z-score in [8] is 6.19 (inactive).

As for `C=CC[C@]1(C(N)=O)COC(c2ccc(OCCCO)cc2)=N1`, the composite z-score is -0.123 in assay [1]; 0.38 in assay [2]; -0.0407 in assay [3]; 0.282 in assay [4]; 0.85 in assay [5]; 0.0632 in assay [6]. In addition, the values for the composite z-score in assay [7], in assay [9] and in assay [10] were 1.09, 0.418 and -0.0645, respectively. For the same compound, the z-score in [8] is -0.25 (inactive).

Turning to `CN1C(=O)C2C=CC(C(O)C=Cc3ccc([N+](=O)[O-])cc3)N(Nc3ccccc3)C2C1=O` (stereo not given), the composite z-score was -0.283 in [1]; 0.617 in assay [2]; 0.0411 in assay [3]; 0.497 in assay [4]; 1.25 in assay [5]; 1.59 in assay [6]. Further, the composite z-score was 1.35 in [7], 0.998 in assay [9] and -0.132 in assay [10]. Also, the z-score in [8] was 2.12 (inactive).

As for `O=C1NC(=O)C2C1C=CC(C(O)c1ccc(I)cc1)N2Nc1ccccn1` (stereo not given), the composite z-score in assay [1] was 0.193; in [2], 0.142; in assay [3] it was 0.0111; in [4] it was -0.0668; in [5], 0.599; in assay [6], 1.71. The values for the composite z-score in assay [7], in [9] and in [10] were 0.725, -0.0237 and -0.0173, respectively. Also, in assay [8], the z-score is 0.63 (inactive).

Turning to `NCCCCCNC(=O)[C@H]1C[C@H]2C(=O)N[C@@H](Cc3ccccc3)C(=O)N2[C@H]1c1cccc(OCCO)c1`, the composite z-score in assay [1] is 2.24; in assay [2] it was 0.387; in [3] it was 0.0364; in assay [4] it was 0.116; in assay [5], 0.352; in assay [6], 2.05. Besides, the composite z-score came to 0.408 in assay [7], 1.04 in assay [9] and 0.705 in assay [10]. Further, the z-score in assay [8] was 1.27 (inactive).
